Rows were chosen to be rich in hits. Some 27% of all compounds tested hit in one or more screens of this group.
sEH inh = soluble epoxide hydrolase (human) inhibition; recombinant human sEH enzymatic activity assay; inhibition, % at 2 µM; 91,000 tested, 0.34% active; AID 707; in the data active = inhibition above about 80%
CYP2C19 activ = cytochrome P450 2C19 (human) activation; P33261; activation factor at 5 µM; 96,000 tested, under 10 active; AID 1025; recombinant CYP2C19, luciferin-H EGE luminescence; hits give high values; 0 = fully inhibited enzyme, 1 = untreated enzyme;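 active = activation factor of at least 2 at 5 µM in the primary screen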;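 also: 0 = wells with 2.5 mM tranylcypromine and 1 = vehicle-only wells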
CYP2C9 inhib = blocks human cytochrome P450 2C9; P11712; CYP2C9 Supersomes, luciferin-H conversion, luminescence; inhibition, % at 5 µM; 96,000 tested, 20% active; AID 777;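 active = blocking of liver enzyme CYP2C9 beyond about 50% at 5 µM, limit read from the data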
Target sequence (P11712 whole entry, looked up): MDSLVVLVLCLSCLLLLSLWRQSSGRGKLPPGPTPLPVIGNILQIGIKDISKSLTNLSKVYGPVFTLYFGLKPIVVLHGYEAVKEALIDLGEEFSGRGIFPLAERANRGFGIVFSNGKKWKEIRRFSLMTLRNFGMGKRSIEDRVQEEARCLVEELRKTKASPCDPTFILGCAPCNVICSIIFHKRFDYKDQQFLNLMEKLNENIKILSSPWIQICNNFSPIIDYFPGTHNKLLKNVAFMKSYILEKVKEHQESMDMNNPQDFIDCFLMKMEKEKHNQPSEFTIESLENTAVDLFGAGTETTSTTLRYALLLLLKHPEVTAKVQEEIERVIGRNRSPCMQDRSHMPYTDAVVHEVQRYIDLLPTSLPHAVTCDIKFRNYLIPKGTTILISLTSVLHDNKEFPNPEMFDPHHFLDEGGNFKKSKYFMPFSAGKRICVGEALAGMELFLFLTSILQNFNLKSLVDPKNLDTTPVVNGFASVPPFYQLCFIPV
CYP2C19 inh = blocks human cytochrome P450 2C19. P33261. CYP2C19 Supersomes, luciferin-H EGE luminescence, 30 min. inhibition, % at 5 µM. 96,000 tested, 21% active. AID 778;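 active = CYP2C19 inhibition above a set limit at 5 µM in the primary screen, cut at about 50% in these data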;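 also: plate controls were negative control wells for no effect and 2.5 mM tranylcypromine positive control for full effect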
sEH activator = activators of human soluble epoxide hydrolase; 91,000 tested, 0.04% active; AID 717; purified human sEH enzymatic activity, activator screen; activation, % at 2 µM; P34913; in the data active = activation above about 37%
CYP2C9 act = increases human cytochrome P450 2C9 activity. P11712. recombinant CYP2C9, luciferin-H conversion, luminescence; hits give high values; factor 1 = untreated enzyme, 0 = blocked. activation factor at 5 µM. 96,000 tested, 1.4% active. AID 1024;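 active = activation factor of 2 or more for CYP2C9 at a 5 µM dose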;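 also: 0 = sulfaphenazole-blocked wells and 1 = vehicle-only wells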
* marks the source's active call; other numbers are inactive results; nt = no result given.

SMILES	sEH inh	CYP2C19 activ	CYP2C9 inhib	CYP2C19 inh	sEH activator	CYP2C9 act
Cc1ccc2cc(CN(CCN3CCCC3)C(=O)Nc3ccc(F)cc3)c(=O)[nH]c2c1C	-8.1	1	5.6	-3.6	3.6	0.9
COc1ccc(C2C(C(=O)Nc3cccnc3)=C(C)Nc3nc(-c4cccs4)nn32)cc1OC (configuration not stated)	-19.2	0.9	48.3	10.1	19.2	0.5
Cc1cccc(Nc2nc(N)nc(CSc3nccn3C)n2)c1	-4.3	0.9	11.7	11.9	8.1	0.9
COc1ccc([N+](=O)[O-])cc1NC(=S)NC(NC(=O)Cc1ccc(OC)c(OC)c1)C(Cl)(Cl)Cl (configuration not stated)	2.7	0.7	57.7*	31.2	-1.7	0.4
Cc1cccc(OCC(=O)OCC(=O)c2c(N)n(C)c(=O)n(C)c2=O)c1	-0.1	0.6	10.5	44.6	-0.2	0.9
Clc1ss/c(=N\c2ccccn2)c1Cl	-8.1	1	48.1	-1.9	9.1	0.5
Cc1ccc(S(=O)(=O)CCc2nnc(NC(=O)c3cnccn3)s2)cc1	0.1	1.1	51.1*	-13.2	1.4	0.5
CCc1nn(C(C)C(=O)NCCN2CCN(c3cccc(C)c3C)CC2)c(=O)c2cc3occc3n12 (configuration not stated)	nt	0.6	-56.8	38.5	nt	1.6
O=S(=O)(NCCSCc1c(Cl)cccc1Cl)c1ccc2c(c1)OCCO2	5.2	nt	nt	nt	-6.0	nt
Cc1ccc(-n2nc3c(c2NC(=O)c2ccc(S(=O)(=O)N4CCOCC4)cc2)CSC3)c(C)c1	-2.0	0.9	67.3*	13.2	1.5	0.3
Cc1ccc(-n2c(Cc3cccn3C)nnc2SCC(=O)Nc2ccc3c(c2)OCO3)cc1	nt	0.5	56.1*	45.5	nt	0.4
CCOC(=O)c1nnc(-c2ccccc2)nc1Sc1c(Cl)cccc1Cl	-23.7	0.8	57.8*	23.0	20.2	0.4
O=C(NCCCn1ccnc1)c1cc(-c2ccc(Cl)cc2)nc2ccccc12	-2.1	0.1	98.3*	89.9*	4.9	0
Cc1cc(C)c(NC2=NS(=O)(=O)c3ccccc32)c(C)c1	3.3	1.1	2.7	-7.6	-3.1	1
O=C(Cn1c(=O)n(-c2ccc(F)cc2)c(=O)c2sccc21)N1CCCC1	-1.6	1.1	-13.9	-6.1	-0.1	1.1
Cc1c(Br)c([N+](=O)[O-])nn1CC(=O)NCc1cccs1	1.1	0.8	-8.9	22.7	1.2	1.1
CC(=O)c1cccc(NC(=O)NCc2ccco2)c1	1.0	0.7	41.4	29.7	0.2	0.6
Cc1c(C)c2ccc(OC3CCCCC3=O)cc2oc1=O (configuration not stated)	nt	1	14.0	4.3	nt	0.9
CC(/C=N\N1CCN(c2ccc(Cl)cc2)CC1)=C\c1ccccc1	-2.3	1	-1.9	2.0	5.7	1
COc1ccccc1N(O)C1CC(=O)N(c2ccc(Br)cc2)C1=O (configuration not stated)	nt	0.9	9.4	7.0	nt	0.9
CCN(CC)S(=O)(=O)c1ccc(-c2nnc(SCC(=O)Nc3ccc(OC)cc3)o2)cc1	15.9	nt	nt	nt	-14.9	nt
Cc1nn(Cc2ccc(C(=O)Nc3ccccc3C(F)(F)F)o2)c(C)c1Br	13.0	0.1	35.2	90.9*	-11.5	0.6
Cn1nnnc1SCC(=O)N1CCCc2ccccc21	-1.0	nt	nt	nt	0.7	nt
COc1c(C)cccc1C(=O)Nc1cc(-c2nn3c(C)nnc3s2)ccc1C	-12.2	nt	nt	nt	11.9	nt
CC1(C)CC(=O)C2=C(C1)Oc1nc3ccccc3cc1C2C(C#N)C#N (configuration not stated)	3.0	0.7	60.5*	26.2	-1.4	0.4
COc1ccc(/C=N/N2CCN(c3ccncc3S(=O)(=O)N3CCCCC3)CC2)cc1	-8.2	0.8	-5.3	22.4	10.8	1.1
COc1ccc([N+](=O)[O-])cc1NC(=O)CSc1ccccc1	3.2	0.1	-20.3	92.9*	-0.9	1.2
COC(=O)c1ccccc1NC(=O)c1ccc(COc2ccc(C)c(C)c2)o1	-6.1	0.5	-3.5	52.5*	7.9	1
CCOC(=O)Cc1nnc(NC(=O)C(CC)Sc2nnc3c4ccccc4n(C)c3n2)s1 (configuration not stated)	3.4	0.5	94.1*	48.5	-4.1	0.1
O=C(O)c1cnc(-c2ccccc2)nc1Sc1ccc(Cl)cc1Cl	-12.2	1.1	53.3*	-7.1	14.9	0.5

Bioassay records deposited in PubChem by several laboratories.
